Screening results as filed in PubChem.
An excerpt weighted towards active compounds, which were near 1.2% of everything screened.
KCNH2 WT inh: qHTS for Inhibitors of KCHN2 3.1: Wildtype qHTS; Voltage-gated inwardly rectifying potassium channel KCNH2 (Homo sapiens), Q12809; U2OS, BacMam KCNH2, thallium flux FluxOr; active compounds read low; activity change, % at 1.84 µM; 340,000 tested, 0.37% active; AID 720551, 2013;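 active = maximum activity change below -70%; inconclusive = maximum activity change between -70% and -50%; inactive = maximum activity change above -50%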
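U2OS cells were transduced with wild-type KCNH2 virus (2.03 x 10^8 / mL) for 4 h at room temperature, then cultured overnight at 37 C. Thallium flux was read with FluxOr dye. Rate constants were normalized to DMSO controls.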
TRPV1 agonist: HTS Assay for Compounds that Act as Agonists of the Vanilloid Receptor 1; activation, % at 8.33 µM; TRPV1-expressing cells, Fluo-8 calcium influx, agonist mode; Transient receptor potential cation channel subfamily V member 1 (Homo sapiens), Q8NER1; 320,000 tested, 0.19% active; AID 540275, 2011; in the data active = activation above about 80%; inconclusive = between about 30% and that limit
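Cells expressing TRPV1 were dye-loaded with Fluo-8 and read kinetically: 10 s baseline, 3 min after compound (agonist portion), then 2 min after EC20 capsaicin (allosteric enhancer portion). Calcium-bound dye fluorescence at 480/520 nm.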
KCNH2 3.1 block: qHTS for Inhibitors of KCHN2 3.1: Mutant qHTS; Potassium voltage-gated channel subfamily H member 2, brain isoform KCNH2 3.1 (human); activity change, % (tested at about 1.8 µM); U2OS KCNH2 3.1, thallium flux FluxOr; active compounds read low; 340,000 tested, 0.95% active;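 active = maximum activity change below -70%; inconclusive = maximum activity change from -70% to -50%; inactive = maximum activity change above -50%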;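 also: thallium influx rate constant from kinetic fluorescence after stimulation buffer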
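Measured as rate of thallium-driven FluxOr signal in transduced U2OS cells carrying the 3.1 channel, read kinetically for 2 min upon stimulation; values are rate constants scaled to DMSO control wells.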
TRPV1 PAM: HTS Assay for Compounds that Act as Potentiators of the Vanilloid Receptor 1; Transient receptor potential cation channel subfamily V member 1 (Homo sapiens), Q8NER1; potentiation, % at 8.33 µM; 320,000 tested, 0.02% active; TRPV1-expressing cells, Fluo-8 calcium influx, capsaicin EC20 potentiation; in the data active = potentiation above about 80%; inconclusive = between about 30% and that limit
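Fluo-8 calcium influx in TRPV1-expressing cells, kinetic read (ex 480/em 520 nm). Compound added and read 3 min for agonist activity, followed by capsaicin at EC20 final and 2 min further read for enhancement.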
Of the large screens only hits and unclear results are named; the others gave an inactive call.

O=C(/C=C/c1ccc(Cl)c(Cl)c1)Nc1cccnc1	none (no result: TRPV1 agonist, TRPV1 PAM)
CCCN1CCC(=O)N([C@H](CSc2ccccc2)Cc2ccccc2)CC1	KCNH2 3.1 block inconclusive
COc1ccc(Nc2ncnc3ccc(C)cc23)cc1	TRPV1 agonist 80.7
CCC(=O)Nc1ccc(N2CCOCC2)c(S(=O)(=O)Nc2ccc(OC)cc2)c1	none
CCOC(=O)C1CCCN(C(=O)C2CCN(C(=O)Nc3ccccc3)CC2)C1 (stereo unspecified)	none
CCc1cc(C(=O)N2CCN(S(=O)(=O)c3cc(C)ccc3C)CC2)sc1C	none
COC1=CC(=Cc2c(N)n3nc(CC(=O)N4CCCCC4)sc3nc2=O)C=C(OC)C1=O	KCNH2 WT inh -70.5, TRPV1 agonist inconclusive
CCCn1c(=S)[nH]c2sc3c(c2c1=O)CCCC3	KCNH2 WT inh -85
O=C(NC(c1ccccc1)c1ccccc1)c1cccc(S(=O)(=O)NCc2ccccc2)c1	KCNH2 3.1 block -70.9
O=C(NCCSCc1c(F)cccc1Cl)Nc1ccccc1	TRPV1 agonist 82.8
CC(C)C[C@@H](CSc1ccccc1)N1CCN(CCc2ccccc2)CCC1=O	KCNH2 WT inh -77.0, KCNH2 3.1 block -100.5
Cc1ccc(C)c(OCCC(=O)Nc2cccc(S(=O)(=O)N3CCCCC3)c2)c1	none
CCN(CC)CC(O)CN(c1ccccc1)S(=O)(=O)c1ccc2ccccc2c1 (stereo unspecified)	KCNH2 WT inh -89, KCNH2 3.1 block -106, TRPV1 PAM inconclusive
O=C(COC(=O)c1cc(Br)ccc1Cl)NC(=O)NCc1ccccc1	none
O=C(Cc1ccccc1)NNS(=O)(=O)c1ccccc1[N+](=O)[O-]	none
CN1CCC(=O)N([C@H](CSc2ccc(Br)cc2)c2ccccc2)CC1	KCNH2 3.1 block -98.3
O=S(=O)(c1ccc(F)cc1)N1CCN(CC(O)COCc2cccs2)CC1 (stereo unspecified)	KCNH2 3.1 block -78.0
CSc1ccc(CN(C)CC(=O)Nc2ccc(C)cc2Br)cc1	KCNH2 WT inh -148, KCNH2 3.1 block -153
CC(=O)c1ccc(NC(=O)N2CCN(c3cccc(Cl)c3)CC2)cc1	none
CN[C@H]1C[C@H]2c3[nH]c4ccc(-c5ccc(OC)cc5)cc4c3CCN2C(=O)[C@H]1[C@H](C)O	none (no result: TRPV1 agonist, TRPV1 PAM)
CC(=O)c1ccc(OCCCC(=O)OCC(=O)N2CCN(c3ccccc3)CC2)cc1	none
Cc1c(C)n(C)c2ccc(C(=O)NCCCN3CCCCC3)cc12	none
CCc1ccc(-c2cc3c(=O)n(CC(=O)NCCCN4CCC(Cc5ccccc5)CC4)nc(C)n3n2)cc1	KCNH2 3.1 block -91.3, TRPV1 PAM inconclusive
COc1ccc(CN(C2CCCC2)S(=O)(=O)c2ccc(-n3cnnn3)cc2)cc1	KCNH2 3.1 block -71.1
Cc1ccc(C2CC(=O)C(C=NCCN3CCN(CC(=O)Nc4cc(C)cc(C)c4)CC3)=C(O)C2)cc1 (stereo unspecified)	none
O=C(NNc1cc(N2CCCC2)nc(N2CCCC2)n1)c1ccc([N+](=O)[O-])cc1	KCNH2 3.1 block -90.3
Cc1ccc(N(C)S(=O)(=O)c2cccc(C(=O)OCC(=O)N(C)Cc3ccccc3)c2)cc1	none (no result: TRPV1 agonist, TRPV1 PAM)
Fc1ccc(Nc2ncnc3sc4c(c23)CCC4)cc1	TRPV1 agonist 80.6
Cc1csc2c(N3CCC(C(=O)O)CC3)ncnc12	none
C[C@@H]1CN([C@H](C)CO)C(=O)CCCn2nncc2CO[C@H]1CN(C)Cc1cccc2c1OCCCO2	none (no result: TRPV1 agonist, TRPV1 PAM)
Nc1nc(SCC(=O)NC2CCCc3ccccc32)n[nH]1 (stereo unspecified)	none
Cc1ccc(C(=O)N2CCN3C(=O)c4ccccc4C23c2ccc(Cl)cc2)cc1 (stereo unspecified)	KCNH2 3.1 block -75.7
Cc1cc(NC(=O)CCCSc2nc(-c3ccco3)cc(C(F)(F)F)n2)no1	none
CCN(CC(=O)NC1CC1)S(=O)(=O)c1ccccc1	none
COc1ccccc1N(CC(=O)N1CCN(c2ccc(F)cc2)CC1)S(=O)(=O)c1ccc(C)cc1	none
CCCCCCN1C[C@H](O)[C@@H](n2cc(C3CC3)nn2)C[C@@H]1c1ccc(OC)cc1	KCNH2 WT inh inconclusive, KCNH2 3.1 block -117 (no result: TRPV1 agonist, TRPV1 PAM)
COc1ccc(/C=C2\SC(N3CCCCC3)=NC2=O)cc1	none
CS(=O)(=O)N1CCC(C(=O)Nc2ccc(Br)cc2F)CC1	KCNH2 3.1 block -91.7
C[C@@H]1CN([C@@H](C)CO)C(=O)CCCn2nncc2CO[C@H]1CN(C)C(=O)c1ccc2ccn(C)c2c1	none (no result: TRPV1 agonist, TRPV1 PAM)
N#Cc1c(N2CCN(C(=O)c3ccccc3Cl)CC2)nc(-c2ccccc2)c2c1CCCC2	KCNH2 WT inh -283
CNc1ncnc(Sc2ccc(Cl)cc2)c1[N+](=O)[O-]	none
CCCn1c(N)c(C(=O)CN(C)CC(=O)Nc2ccc(C)cc2)c(=O)[nH]c1=O	none
CN1CCC(N(C)CC(=O)Nc2ccc3c(c2)OC(F)(F)O3)CC1	none (no result: TRPV1 agonist, TRPV1 PAM)
CC(C)CN1CCC(=O)N([C@H](CSc2ccccc2)Cc2ccccc2)CC1	TRPV1 agonist inconclusive, KCNH2 3.1 block -100.6
COc1ccc(C[C@H]2CN3C(=NC[C@@H]3Cc3ccccc3)N2C[C@H](C)NC(=O)CCC2CCCCC2)cc1	none (no result: KCNH2 WT inh, KCNH2 3.1 block)
CCOC(=O)C1CCCN(CC(O)COc2ccccc2C(C)=O)C1 (stereo unspecified)	none
CCOC(=O)[C@H]1[C@H]2COc3ccc(C)cc3[C@@H]2N2C(=O)c3cc(Cl)ccc3NC(=O)[C@@]12C	TRPV1 agonist 82
CCOC(=O)c1ccccc1NC(=O)COC(=O)C1CCCC1	KCNH2 WT inh -103.7
c1nc(NCC2(N3CCOCC3)CCCCC2)c2ccsc2n1	none
Cc1ccc(C)c(NC(=O)c2cc(-c3ccccc3O)n[nH]2)c1	KCNH2 3.1 block -80.8
COc1ccc(NS(=O)(=O)c2cc(NC(=O)c3ccc(C)s3)ccc2N2CCOCC2)cc1	TRPV1 agonist 88
Cc1ccc(C(=O)CC(=O)c2ccccc2)cc1	TRPV1 agonist 81
Cc1cc(S(=O)(=O)N2CCC(NC(=O)C34CC5CC(CC(C5)C3)C4)CC2)ccc1-n1cnnn1	TRPV1 agonist 81, KCNH2 3.1 block -89
Cc1ccc(S(=O)(=O)NCc2ccc(C(=O)N3CCN(c4ccc([N+](=O)[O-])cc4)CC3)cc2)cc1	KCNH2 3.1 block -96.3
COc1cc(Br)cc(CN2CCN(C/C=C/c3ccccc3)CC2)c1O	KCNH2 3.1 block -71
O=C(CCl)N1CCN2C(=O)c3ccccc3C12c1ccc(Cl)cc1 (stereo unspecified)	none
Cc1ccc(CNS(=O)(=O)c2ccc(-c3cnc(C4CC4)o3)cc2)cc1	KCNH2 3.1 block -89
CN(C)C(CNC(C(=O)Nc1ccc([N+](=O)[O-])cc1Br)c1ccccc1)c1ccccc1 (stereo unspecified)	KCNH2 3.1 block -85.0
CCOc1ccccc1N(CC(=O)Nc1cccnc1)S(C)(=O)=O	KCNH2 3.1 block -86
CSc1nc2nc(Cl)c(Cl)nc2[nH]1	none (no result: TRPV1 agonist, TRPV1 PAM)
